The text below walks through data of ChEMBL document CHEMBL4513146, “CO-ADD screening of Karazin Kharkiv National University (Ukraine) compounds”.

The Inhibition is the change of the read-out against control, counted positive when it falls.

Assay [1] relates to Klebsiella pneumoniae. As to conditions: Concentration 32 ug.mL-1;; ASSAY_TEST Inhibition of Bacterial Growth; detection method Absorption (OD600); MEDIA CAMHB; plate type 384well; NBS; CORNING #3640; time 18 hr.
Assay [2] deals with Candida albicans. As to conditions: Concentration 32 ug.mL-1; ASSAY_TEST Inhibition of Fungal Growth; detection method Absorption (OD530).
The subject of assay [3] is Cryptococcus neoformans. As to conditions: Concentration 32 ug.mL-1; ASSAY_TEST Inhibition of Fungal Growth; detection method Resazurin; Absorption (OD600-OD570); plate type 384well; NBS; CORNING #3640.

Structures are written as SMILES. Measured potencies and affinities stand elsewhere.

In the case of `CCCN(C)c1nccn2c(=O)n(CC(=O)Nc3cccc(C(F)(F)F)c3)nc12`, the Inhibition in assay [1] was 7.15%; in assay [2], -0.05%; in assay [3] it was -3.78%.

On to `COc1cccc(-n2ccn3c(SCc4cccc(F)c4)nnc3c2=O)c1`, for which the Inhibition in assay [1] is listed as 9.47%; in assay [2], 1.25%; in assay [3], -9.96%.

Regarding `COc1cc(-c2nnc3c(=O)n(Cc4ccc(Cl)cc4)ccn23)cc(OC)c1OC`, the Inhibition in assay [1] is reported as 11.02%; in assay [2], -0.08%; in assay [3] it was -21.41%.

`Cn1c(=O)c2ccc(C(=O)NC3CCCC3)cc2n2c(SCc3c(F)cccc3Cl)nnc12`: the values for the Inhibition in assay [1], in assay [2] and in assay [3] were 14.92%, 3.13% and -23.81%, respectively.

For `CCCNC(=O)Cn1nc2n(Cc3cccs3)c(=O)c3sccc3n2c1=O`, the Inhibition is listed as 9.05% in assay [1], -0.4% in assay [2] and -15.54% in assay [3].

In the case of `COc1ccccc1N1CCN(C(=O)CSc2nc3ccccc3n3cnnc23)CC1`, the Inhibition is 8.29% in assay [1], 2.74% in assay [2] and -5.08% in assay [3].

On to `Cc1cc2nn(CC(=O)Nc3ccc(F)c(F)c3)c(=O)n2c(Nc2ccc(F)c(C)c2)n1`, for which the values for the Inhibition in assay [1], in assay [2] and in assay [3] were 10.55%, 1.57% and -7.1%, respectively.

For `COc1ccc(-c2cc3c4nnc(SCC(=O)NCc5ccc(Cl)cc5)n4ccn3n2)cc1`, the values for the Inhibition in assay [1], in assay [2] and in assay [3] were 6.35%, -0.75% and -28.86%, respectively.

For `COC(=O)c1ccc(NC(=O)Cn2c(=O)c3nnc(C(C)C)n3c3ccccc32)cc1`, the values for the Inhibition in assay [1], in assay [2] and in assay [3] were 11.69%, -0.03% and -26.77%, respectively.

On to `O=C(Cn1nc2ccc(SCc3ccc(Cl)cc3)nn2c1=O)Nc1ccc2c(c1)CCC2`, for which the Inhibition in assay [1] is on record as 12.2%; in assay [2], 7.4%; in assay [3] it was -25.38%.

For the compound `Cc1nnc2c(=O)n(CC(=O)Nc3ccccc3Br)c3ccccc3n12`, the figures for the Inhibition in assay [1], in assay [2] and in assay [3] were 8.13%, 2.04% and -7.03%, respectively.

For `Cc1ccc(-n2ccn3c(SCC#N)nnc3c2=O)cc1C`, the Inhibition in assay [1] is reported as 10.69%; in assay [2], 1.05%; in assay [3], -5.76%.

As to `CC(C)c1nnc2c(SCC(=O)N3CCN(c4ccccc4F)CC3)nc3ccccc3n12`, the Inhibition is listed as 4.71% in assay [1], -5.14% in assay [2] and -28.6% in assay [3].

For `CSc1ccc(CNC(=O)Cn2nc3c(N4CC(C)CC(C)C4)nccn3c2=O)cc1` (stereo not drawn), the Inhibition in assay [1] is 6.58%; in assay [2], 0.13%; in assay [3], -5.38%.

Regarding `CCCCOc1ccc(-c2cc3c4nnc(SCC(=O)N(CC)c5ccccc5)n4ccn3n2)cc1`, the Inhibition in assay [1] is 16.4%; in assay [2], 5.05%; in assay [3], -16.28%.

Turning to `COc1cccc(CNC(=O)CCc2nnc3ccc(-c4ccc(C)cc4)nn23)c1`, the Inhibition in assay [1] is 5.64%; in assay [2] it was 2.05%; in assay [3], -1.51%.

In the case of `CCc1nnc2c(SCC(=O)Nc3ccc(C)cc3Br)nc3ccccc3n12`, the figures for the Inhibition in assay [1], in assay [2] and in assay [3] were 6.8%, 1.54% and -14.73%, respectively.

With `COc1ccc(NC(=O)Cn2nc3ccc(-c4ccccc4)nn3c2=O)cc1Cl`, the Inhibition in assay [1] is -6.25%; in assay [2], 19.43%; in assay [3], -3.35%.

As for `Cc1c(Cl)cccc1-n1ccn2c(=O)n(Cc3c(F)cccc3Cl)nc2c1=O`, the Inhibition in assay [1] is reported as 1.26%; in assay [2], 11.96%; in assay [3] it was -12.75%.

On to `Cc1ccc(-c2ccc3nnc(CCC(=O)NCc4cccc(Br)c4)n3n2)cc1C`, for which the Inhibition is given as -2.24% in assay [1], 4.88% in assay [2] and -4.39% in assay [3].

In the case of `O=C(Cn1nc2ccc(Sc3cccc(F)c3)nn2c1=O)Nc1cccc(Cl)c1`, the Inhibition is reported as -3.42% in assay [1], 11.97% in assay [2] and -3.34% in assay [3].

As to `CCCn1c(=O)c2sccc2n2c(CCC(=O)NC(C)C34CC5CC(CC(C5)C3)C4)nnc12` (stereo not drawn), the Inhibition in assay [1] is given as 1.34%; in assay [2] it was 7.2%; in assay [3], -25.73%.

`O=c1c2nnc(SCc3cccc(C(F)(F)F)c3)n2ccn1-c1ccc(Br)cc1`: the Inhibition is recorded as 4% in assay [1], 27.57% in assay [2] and -8.16% in assay [3].

As to `Cc1ccc(Cl)cc1NC(=O)Cn1nc2c(N3CCOCC3)nc3ccccc3n2c1=O`, the Inhibition in assay [1] is reported as 0.47%; in assay [2], 3.17%; in assay [3], -17.81%.

Regarding `CCc1cccc(NC(=O)Cn2nc3ccc(SC4CCCCC4)nn3c2=O)c1`, the Inhibition in assay [1] is recorded as 16.99%; in assay [2] it was 2.91%; in assay [3], -22.11%.

In the case of `CCCCc1ccc(NC(=O)Cn2nc3c(N4CCN(c5ccccc5C)CC4)nccn3c2=O)cc1`, the Inhibition was -4.55% in assay [1], 48.6% in assay [2] and -6.75% in assay [3].

As for `CC(C)c1ccc(N(Cc2ccc(Cl)cc2)S(=O)(=O)c2cccn3cnnc23)cc1`, the figures for the Inhibition in assay [1], in assay [2] and in assay [3] were 9.01%, 2.08% and -6.18%, respectively.

For `CSc1cccc(NC(=O)Cn2nc3ccc(-c4ccccc4)nn3c2=O)c1`, the figures for the Inhibition in assay [1], in assay [2] and in assay [3] were -3.17%, 3.96% and -8.45%, respectively.

With `COc1ccc(NC(=O)Cn2nc3c(N4CCCC(C)C4)nccn3c2=O)cc1OC` (stereo not drawn), the figures for the Inhibition in assay [1], in assay [2] and in assay [3] were -1.27%, -0.12% and -7.35%, respectively.

`COc1cccc(-n2ccn3c(SCc4cccc(C(F)(F)F)c4)nnc3c2=O)c1`: the Inhibition is -17.2% in assay [1], 12.49% in assay [2] and -6.54% in assay [3].

Turning to `Cc1ccc(CNC(=O)CSc2nnc3c4cc(-c5ccc(F)cc5)nn4ccn23)cc1`, the Inhibition is 11.62% in assay [1], 2.7% in assay [2] and -29.65% in assay [3].
